Laboratory results reported in PubChem BioAssay (Tox21).
Inconclusive results are not listed. The source made the active and inactive calls. Unless noted, calls follow the shape of the full dose curve.

Key:
[1] = Nuclear factor erythroid 2-related factor 2/antioxidant responsive element (Nrf2/ARE) small molecule agonists: qHTS cell viability counter screen in human keratinocytes (AID 1919968; active = well fitted curve in the direction sought with a large enough effect in the repeat runs; an effect the other way counts as inactive or inconclusive; also: nearly all actives have a fitted effect of over 55% in size)
Summary of the method: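 Parallel cytotoxicity read: KeratinoSens HaCaT cells, compound treatment 23 h, viability by CellTiter-Fluor fluorescence 1 h post-reagent.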

[2] = Nuclear factor erythroid 2-related factor 2/antioxidant responsive element (Nrf2/ARE) small molecule agonists: luciferase reporter gene qHTS assay in human keratinocytes (AID 1919969); also: nearly all actives have a fitted effect of over 35% in size; also: potency is read from the fitted curve at half-maximal effect
[3] = target: Gonadotropin-releasing hormone receptor (Homo sapiens) (UniProt P30968); test: Human gonadotropin-releasing hormone receptor (GnRHR) small molecule agonists, calcium flux assay in GnRHR-HEK293 cells (AID 1920063); also: nearly all actives have a fitted effect of over 35% in size; also: potency is read from the fitted curve at half-maximal effect
Summary of the method: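 Calcium flux, agonist mode, human GnRHR stably integrated in HEK293; dye 1 h at 37 C before compound; Ex/Em=480/540 kinetic read, 3 min; 15 concentrations, triplicate.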

[4] = target: KiSS-1 receptor (Homo sapiens) (UniProt Q969F8); test: Human kisspeptin (KISS1R) small molecule agonists, calcium flux assay in KISS1R-HEK293 cells (AID 1920064; active = well fitted curve in the direction sought with a large enough effect in the repeat runs; an effect the other way counts as inactive or inconclusive)
Summary of the method: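 Triplicate 15-concentration series were applied to dye-loaded human KISS1R HEK293 cells, and agonist-evoked calcium fluorescence was captured for 3 min.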

[5] = G protein-coupled receptor (GPCR) small molecule agonists, calcium flux assay: HEK293 wild type cell line counter screen (AID 1920065)
Summary of the method: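 Non-specific calcium responders were flagged by adding DMSO-dissolved compounds to dye-loaded cells and reading 480/540 nm fluorescence each second for 3 min; ATP served as positive control.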

[6] = p53 small molecule agonists, cell-based qHTS assay with human liver microsomes (AID 1963577)
Summary of the method: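 Fluorescence of the beta-lactamase reporter in p53RE-bla cells, detected with LiveBLAzer substrate (2 h, room temperature, dark), served as the read-out after 16 h compound exposure at 37 C with human liver microsomes and NADPH, each 0.5 mg/mL final.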

[7] = p53 small molecule agonists, cell-based qHTS assay with rat liver microsomes (AID 1963578)
Summary of the method: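 Cells carrying a p53 response element–beta-lactamase reporter were plated and rested 5 h, then dosed with compound in DMSO plus rat liver microsomes and NADPH, each at 0.5 mg/mL final. After 16 h at 37 C, LiveBLAzer substrate was added for 2 h.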

[8] = p53 small molecule agonists, cell-based qHTS assay with human liver microsomes: qHTS cell viability counter screen (AID 1963579); also: nearly all actives have a fitted effect of over 45% in size
Summary of the method: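 Cytotoxicity counter screen: p53RE-bla, 4,000 cells/well; 5 h settle, 37 C/5% CO2; cpd + HLM 0.5 mg/mL + NADPH 0.5 mg/mL (final); 16 h, 37 C; CellTiter-Glo, 30 min RT, luminescence.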

[9] = p53 small molecule agonists, cell-based qHTS assay with rat liver microsomes: qHTS cell viability counter screen (AID 1963580); also: nearly all actives have a fitted effect of over 45% in size
Summary of the method: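 Luminescent ATP readout (CellTiter-Glo, 30 min at room temperature) reports viability of p53RE-bla HCT-116 cells after 16 h at 37 C with test compounds under metabolic activation by rat liver microsomes and NADPH at 0.5 mg/mL final each.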

[10] = p53 small molecule agonists, cell-based qHTS assay: qHTS cell viability counter screen (AID 1963581); also: nearly all actives have a fitted effect of over 45% in size
Summary of the method: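 Multiplexed with the reporter read, a CellTiter-Glo step (30 min, room temperature) gauges ATP-based viability of HCT-116 p53RE-bla cells after 16 h compound incubation at 37 C.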

[11] = p53 small molecule agonists, cell-based qHTS assay (AID 1963582; active = well fitted activation curve with a large enough effect in the signal ratio in the repeat runs, not every such curve was filed as active; the % refers to the signal ratio)
Summary of the method: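 Beta-lactamase reporter cells (p53RE-bla) treated with compounds for 16 h at 37 C; FRET substrate, 2 h, room temperature; fluorescence intensity.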

[12] = target: 5-hydroxytryptamine receptor 2A (Homo sapiens) (UniProt P28223); test: 5-hydroxytryptamine receptor 2A (HTR2A) small molecule antagonists, cell-based qHTS assay (AID 1963586); also: nearly all actives have a fitted effect of over 45% in size
Summary of the method: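 CHO cells stably expressing human HTR2A were plated for 18 h at 37 C, then loaded with calcium dye for 1 h. Compounds were preincubated 5 min at room temperature before DOI (4 nM solution) was added. Kinetic fluorescence was read for 3 min.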

[13] = target: 5-hydroxytryptamine receptor 2A (Homo sapiens) (UniProt P28223); test: 5-hydroxytryptamine receptor 2A (HTR2A) small molecule agonists, cell-based qHTS assay (AID 1963587); also: nearly all actives have a fitted effect of over 30% in size
Summary of the method: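 HTR2A-CHO cells, plated 18 h at 37 C/5% CO2, dye-loaded 1 h at 37 C; compounds in DMSO added by pin tool (agonist mode). Intracellular calcium flux read as kinetic fluorescence on FDSS over 2 min at 1 s intervals.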

[14] = target: Muscarinic acetylcholine receptor M1 (Homo sapiens) (UniProt P11229); test: Cholinergic receptor muscarinic 1 (CHRM1) small molecule antagonists, cell-based qHTS assay (AID 1963588); also: nearly all actives have a fitted effect of over 40% in size
Summary of the method: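 Compounds were tested at 15 concentrations in three independent runs. Dye-loaded CHRM1-CHO cells were exposed 5 min at room temperature before stimulation by acetylcholine added at 50nM. Intracellular calcium was read kinetically on FDSS for 3 min.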

[15] = target: Muscarinic acetylcholine receptor M1 (Homo sapiens) (UniProt P11229); test: Cholinergic receptor muscarinic 1 (CHRM1) small molecule agonists, cell-based qHTS assay (AID 1963589); also: nearly all actives have a fitted effect of over 35% in size; also: potency is read from the fitted curve at half-maximal effect
Summary of the method: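 qHTS, 15-point titration, 3 independent runs: compounds pin-transferred onto dye-loaded CHRM1-CHO cells (human M1), calcium fluorescence followed every second to detect agonism.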

[16] = cAMP Responsive Elements (CRE) small molecule agonists, cell-based qHTS assay (AID 1963590)
Summary of the method: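 Quantitative HTS for CRE agonists: HEK 293T CRE-bla cells, overnight plating, 3 h compound incubation at 37 C/5% CO2, then 2 h room-temperature LiveBLAzer B/G FRET substrate loading.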

[17] = cAMP Responsive Elements (CRE) small molecule antagonists, cell-based qHTS assay (AID 1963591; active = well fitted inhibition curve with a large enough effect in the signal ratio in the repeat runs, not every such curve was filed as active; the % refers to the signal ratio)
Summary of the method: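 Fluorescence intensity from cleaved LiveBLAzer B/G substrate (2 h, room temperature) quantified CRE-bla activity in HEK 293T cells exposed 3 h to compound with 0.25 uM final NKH477.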

[18] = target: Beta-2 adrenergic receptor (Homo sapiens) (UniProt P07550); test: Adrenergic beta2 receptor (ADRB2) small molecule antagonists, cell-based qHTS assay (AID 1963592); also: series mostly up to about 92 µM; nearly all actives have a fitted effect of over 50% in size
Summary of the method: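 Assay format: CHO-ADRB2 cells, 18-20hr seeding at 37C/5% CO2, then compound plus 1nM isoproterenol agonist mix for 0.5hr RT. Homogeneous time-resolved fluorescence cAMP detection after 1hr, expressed as 665/615 nm ratio.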

[19] = target: D(2) dopamine receptor (Homo sapiens) (UniProt P14416); test: Dopamine D2 receptor (DRD2) small molecule agonists, cell-based qHTS assay (AID 1963594); also: nearly all actives have a fitted effect of over 35% in size
Summary of the method: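 HEK293 cells stably expressing DRD2 were cultured 24 h at 37 C, then given Ro20-1724 (0.1 mM final) and compounds for 10 min at room temperature. NKH477 (200nM) was then added for 30 min. cAMP was read by HTRF.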

[20] = target: D(2) dopamine receptor (Homo sapiens) (UniProt P14416); test: Dopamine D2 receptor (DRD2) small molecule antagonists, cell-based qHTS assay (AID 1963595; active = well fitted inhibition curve with a large enough effect in the signal ratio in the repeat runs, with a control signal flat; the % refers to the signal ratio)
Summary of the method: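 Antagonism was scored as restored cAMP in HEK293-DRD2 cells. These cells were stimulated with 200 nM NKH477 and 12 nM quinpirole for 30 min at room temperature, in the presence of 0.1 mM Ro20-1724.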

Measured: Potency

D(2) dopamine receptor (Homo sapiens), sequence (P14416 whole entry, looked up): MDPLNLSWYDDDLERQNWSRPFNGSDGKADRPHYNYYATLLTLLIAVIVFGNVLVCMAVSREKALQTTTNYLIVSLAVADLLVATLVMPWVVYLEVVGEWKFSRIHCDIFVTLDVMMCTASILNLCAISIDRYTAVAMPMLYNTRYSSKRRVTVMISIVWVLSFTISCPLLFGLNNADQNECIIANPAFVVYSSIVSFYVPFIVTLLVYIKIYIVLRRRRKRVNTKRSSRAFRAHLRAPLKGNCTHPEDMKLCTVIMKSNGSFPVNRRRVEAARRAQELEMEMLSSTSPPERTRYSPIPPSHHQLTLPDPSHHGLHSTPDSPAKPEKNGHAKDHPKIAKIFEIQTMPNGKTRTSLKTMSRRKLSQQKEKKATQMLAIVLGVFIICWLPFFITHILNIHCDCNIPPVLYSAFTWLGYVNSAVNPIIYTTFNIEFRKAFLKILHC
Gonadotropin-releasing hormone receptor (Homo sapiens), sequence (P30968 whole entry, looked up): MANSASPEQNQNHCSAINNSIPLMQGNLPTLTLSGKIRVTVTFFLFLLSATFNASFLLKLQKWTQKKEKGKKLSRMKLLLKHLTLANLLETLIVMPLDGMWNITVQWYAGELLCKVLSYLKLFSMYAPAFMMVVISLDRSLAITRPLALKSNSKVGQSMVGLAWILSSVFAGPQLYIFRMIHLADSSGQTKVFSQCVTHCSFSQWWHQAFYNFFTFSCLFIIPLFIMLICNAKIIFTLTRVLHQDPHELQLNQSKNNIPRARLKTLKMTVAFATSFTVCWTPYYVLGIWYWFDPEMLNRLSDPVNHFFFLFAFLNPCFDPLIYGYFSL
Muscarinic acetylcholine receptor M1 (Homo sapiens), sequence (P11229 whole entry, looked up): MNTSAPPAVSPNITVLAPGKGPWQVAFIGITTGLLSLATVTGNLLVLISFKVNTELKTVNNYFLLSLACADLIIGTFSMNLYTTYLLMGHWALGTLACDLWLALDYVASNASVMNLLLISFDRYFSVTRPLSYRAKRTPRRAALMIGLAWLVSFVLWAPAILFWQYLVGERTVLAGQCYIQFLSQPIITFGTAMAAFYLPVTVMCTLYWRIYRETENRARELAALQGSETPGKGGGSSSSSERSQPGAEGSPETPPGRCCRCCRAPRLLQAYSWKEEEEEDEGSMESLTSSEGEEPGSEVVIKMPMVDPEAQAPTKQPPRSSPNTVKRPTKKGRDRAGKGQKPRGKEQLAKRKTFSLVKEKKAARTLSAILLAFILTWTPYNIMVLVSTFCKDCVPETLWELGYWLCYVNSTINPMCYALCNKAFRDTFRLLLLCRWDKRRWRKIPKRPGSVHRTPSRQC
Beta-2 adrenergic receptor (Homo sapiens), sequence (P07550 whole entry, looked up): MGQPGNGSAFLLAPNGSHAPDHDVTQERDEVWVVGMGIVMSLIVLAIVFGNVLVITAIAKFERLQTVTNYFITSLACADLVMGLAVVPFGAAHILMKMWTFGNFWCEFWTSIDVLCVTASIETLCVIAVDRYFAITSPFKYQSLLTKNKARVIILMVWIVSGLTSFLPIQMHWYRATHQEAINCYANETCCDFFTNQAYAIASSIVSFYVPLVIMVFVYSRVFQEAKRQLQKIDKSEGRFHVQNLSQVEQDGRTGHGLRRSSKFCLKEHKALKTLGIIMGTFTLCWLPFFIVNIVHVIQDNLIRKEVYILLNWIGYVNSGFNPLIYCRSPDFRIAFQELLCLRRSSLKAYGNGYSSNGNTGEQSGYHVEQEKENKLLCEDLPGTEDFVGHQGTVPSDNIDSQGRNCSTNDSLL
5-hydroxytryptamine receptor 2A (Homo sapiens), sequence (P28223 whole entry, looked up): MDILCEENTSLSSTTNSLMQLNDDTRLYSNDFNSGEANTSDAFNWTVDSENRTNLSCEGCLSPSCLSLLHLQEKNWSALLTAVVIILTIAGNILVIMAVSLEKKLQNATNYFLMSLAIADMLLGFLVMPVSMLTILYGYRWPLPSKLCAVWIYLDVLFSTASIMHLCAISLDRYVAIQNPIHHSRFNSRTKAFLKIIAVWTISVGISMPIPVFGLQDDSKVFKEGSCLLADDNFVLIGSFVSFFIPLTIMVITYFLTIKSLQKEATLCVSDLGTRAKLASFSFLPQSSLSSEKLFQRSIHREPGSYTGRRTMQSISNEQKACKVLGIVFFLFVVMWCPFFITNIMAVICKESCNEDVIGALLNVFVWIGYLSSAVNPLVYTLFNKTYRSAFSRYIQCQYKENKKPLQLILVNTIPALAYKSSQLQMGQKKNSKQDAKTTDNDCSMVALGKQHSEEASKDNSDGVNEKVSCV
KiSS-1 receptor (Homo sapiens), sequence (Q969F8 whole entry, looked up): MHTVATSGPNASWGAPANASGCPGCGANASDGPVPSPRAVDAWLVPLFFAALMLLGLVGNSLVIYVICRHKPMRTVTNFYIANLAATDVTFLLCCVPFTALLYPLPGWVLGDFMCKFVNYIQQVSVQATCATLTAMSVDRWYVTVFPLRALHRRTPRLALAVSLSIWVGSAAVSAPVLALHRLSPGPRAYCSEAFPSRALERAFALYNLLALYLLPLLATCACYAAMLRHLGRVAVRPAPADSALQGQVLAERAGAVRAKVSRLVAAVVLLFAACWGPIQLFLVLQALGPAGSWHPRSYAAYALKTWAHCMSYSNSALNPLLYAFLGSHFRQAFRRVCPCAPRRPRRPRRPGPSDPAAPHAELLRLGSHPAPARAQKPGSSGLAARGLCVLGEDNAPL

NCCNCCN
inactive: all assays above

CC(=O)c1cc2ccccc2s1
not listed: [19]
inactive: all other assays above

O=C(O)c1ccc(O)cc1O
not listed: [19]
inactive: all other assays above

COC(=O)CCC(=O)O
not listed: [19]
inactive: all other assays above

CC(C[N+](C)(C)C)OC(N)=O (stereo not given)
active: [3] 13.5 µM | [15] 2.39 µM
not listed: [19]
inactive: all other assays above

CCCCCCCC(OC)OC
inactive: all assays above

CC(=O)N[C@@H](CC(C)C)C(=O)O
inactive: all assays above

CCCCCCCC/C=C\CCCCCCCC(N)=O
not listed: [19]
inactive: all other assays above

O=C(Nc1ccc([N+](=O)[O-])cc1)Nc1ccc([N+](=O)[O-])cc1 (tested in a mixture with another compound)
inactive: all assays above

CCC(C)C(=O)OCCc1ccccc1 (stereo not given)
inactive: all assays above

CCCCCCCCCCCC(=O)OC[C@@H](O)[C@H]1OC[C@H](OCCO)[C@H]1OCCO
active: [2] 23.7 µM
inactive: all other assays above

CCOCCOC(=O)/C=C/c1ccc(OC)cc1
inactive: all assays above
